# Test results as given in PubChem BioAssay (NCATS).
# Active and inactive are the calls of the source. Calls follow the shape of the dose curve; as a rule, active = well fitted cell-killing curve with a large enough effect; inconclusive = small, poorly fitted or top-dose-only effect; inactive = flat fitted curve, though single readings scatter.
# Assay: MultiTox-Fluor Cytotoxicity Assay - LYMP1-003 - Live Cells (AID 962);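 as to activity change, negative = fewer live cells: 0% = DMSO only and full loss = 92 µM tetraoctylammonium bromide; cytotoxic hits lower the live-cell protease signal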
# Conditions: LYMP1-003 lymphoblastoid cells, MultiTox-Fluor live-cell protease fluorescence; series mostly up to 92.2 µM; activity change, negative = fewer live cells: at the top concentration
# Description: NIH Chemical Genomics Center [NCGC]
# NIH Molecular Libraries Screening Centers Network [MLSCN]
# National Institutes of Environmental Health Sciences [NIEHS]
# National Toxicology Program [NTP]
# We have developed a 1536-well cell-based assay for quantitative high throughput screening (qHTS) against a number of cell lines to determine in vitro cytotoxicity of small molecules. This particular assay uses a human lymphoblastoid cell line (LYMP1-003) purchased from Coriell Institute.
# NCGC Assay Protocol Summary:
# The MultiTox-Fluor Cytotoxicity Assay (Promega) is a homogeneous method to simultaneously measure the relative number of live and dead cells in culture by detecting changes in cell membrane integrity. There are two fluorogenic peptide substrates in the assay reagent. Viable cells are determined when the cell-permeant substrate (GF-AFC) enters the cell and is cleaved by protease from live cells resulting in liberated fluorophore. This live-cell protease activity restricted to viable cells is proportional to cell number. The dead cells are determined by using fluorogenic cell-impermeant peptide substrate (bis-AAF-R110) which cleaved by dead cell proteases leaking from damaged cell membrane.
# Using the MultiTox-Fluor Cytotoxicity Assay, the relative number of live cells was measured in the lymphoblastoid cell line with complete culture medium following compound treatment for 16 hours. The assay was performed in opaque black Kalypsys 1536-well plates. In the screen, tetraoctylammonium bromide was used as positive control. Library compounds were measured for their ability to cause acute toxicity in the cell line, as reflected by a decrease in live cell protease activity, in a concentration-dependent manner. […] AC50 values were determined from concentration-response data modeled with the standard Hill equation.
# qHTS protocol for MultiTox-Fluor Cytotoxicity assay
# [Step] [Parameter] [Value] [Description]
# 1. Reagent; 5 uL; 2500 lymphoblastoid cells/well
# 2. Time; 5 hr; 37 C incubation
# 4. Controls; 23 nL; Tetraoctylammonium bromide 6.4pM to 92 uM
# 5. Time; 16 hr; 37 C incubation
# 6. Reagent; 5 uL; MuliTox-Fluor Assay reagent
# 7. Time; 60 min; Room Temperature
# 8. Detection; live-cell fluorescence (Ex/Em=405/510); EnVision plate reader
# Keywords: cell viability, cytotoxicity, lymphoblastoid cell line, fluorescence, NTPHTS, NTPHTS_NCGC, NIEHS, EPA, DSSTox, MLSMR, MLSCN, NIH Roadmap, qHTS, NCGC
# Potency is read from the fitted curve at half-maximal effect.
Compound,"activity change, negative = fewer live cells",Potency
CCCCC(CC)COP(=O)(OCC(CC)CCCC)OCC(CC)CCCC (stereo not given),-3.78% (inactive),–
c1ccc(SCCSc2ccccc2)cc1,-2.25% (inactive),–
CCc1ccc(C(c2ccc(CC)cc2)C(Cl)Cl)cc1,-1.23% (inactive),–
O=C=Nc1ccc(Cl)c(Cl)c1,-39.6% (inactive),–
Cc1c2ccccc2c(C)c2c1ccc1ccccc12,-41.9% (inactive),–
O=C(OCC1CO1)C1CCCCC1C(=O)OCC1CO1 (stereo not given),-6.65% (inactive),–
Oc1ccc2c(c1)OCO2,-2.91% (inactive),–
c1cc2c3c(c1)ccc1cccc(c13)C2,-6.93% (inactive),–
C=C1CC[C@H](O)C/C1=C/C=C1\CCC[C@]2(C)[C@@H]([C@H](C)CCCC(C)C)CC[C@@H]12,–,50.1 µM (active)
OCC(CBr)(CBr)CBr,-7.05% (inactive),–
CC(/C=C/C=C(C)/C=C/C(=O)O)=C\C=C\C=C(C)\C=C\C=C(C)\C=C\C(=O)O,-1.06% (inactive),–
C=CC(=O)OCCCCCCOC(=O)C=C,–,50.1 µM (active)
O=c1[nH]ncc2ccccc12,-5.99% (inactive),–
CCCCCCc1ccc(-c2ccc(C#N)cc2)cc1,-1.63% (inactive),–
Oc1ccc(O)c2c(O)cccc12,-14.6% (inactive),–
c1ccc(COCc2ccccc2)cc1,-6.57% (inactive),–
Nc1cnn([C@@H]2O[C@H](CO)[C@@H](O)[C@H]2O)c(=O)n1,-6.61% (inactive),–
CC(=O)c1ccc(Cl)c(Cl)c1Cl,-4.17% (inactive),–
CC(C)(C)C(=O)C1C(=O)c2ccccc2C1=O,-19.2% (inactive),–
O=[N+]([O-])c1cc(Cl)c(Cl)c(Cl)c1Cl,-29.5% (inactive),–

Compound,"activity change, negative = fewer live cells",Potency
OC1CCCCC1,-2.44% (inactive),–
C1CCCNCC1,-12.5% (inactive),–
C[C@@H]1CC2(OC(O)[C@]3(C)O[C@H]23)O[C@H]2C[C@@]3(C)[C@@H]4CC[C@H]5C(C)(C)C(O[C@@H]6OC[C@@H](O)[C@H](O)[C@H]6O)CC[C@@]56C[C@@]46CC[C@]3(C)[C@@H]12 (stereo not given in full),-7.69% (inactive),–
CC/C=C/C/C=C/C/C=C/CCCCCCCC(=O)OCC,-33.6% (inactive),–
CC(C)COC(=O)COc1cc(Cl)c(Cl)cc1Cl,3.14% (inactive),–
CCCCC(CC)COC(=O)COc1ccc(Cl)cc1Cl (stereo not given),-5.69% (inactive),–
CCCCC(CC)COCCCN (stereo not given),-1.75% (inactive),–
Nc1ccc(-c2ccc(N)c(O)c2)cc1O,-10.1% (inactive),–
Cc1ccc(N)cc1[N+](=O)[O-],-4.55% (inactive),–
CC(=O)OC(C(=O)c1ccccc1)c1ccccc1 (stereo not given),-10.1% (inactive),–
COc1ccc(C(=O)Nc2ccccc2)cc1[N+](=O)[O-],-7.9% (inactive),–
CCCCOC(=O)COc1ccc(Cl)cc1Cl,-1.53% (inactive),–
C/C=C1/C(=O)C[C@H]2[C@@H]3CCC4=CC(=O)CC[C@]4(C)[C@H]3CC[C@]12C,-27.9% (inactive),–
O=[N+]([O-])c1cccc(I)c1,-2.36% (inactive),–
O=C(O)c1ccc([N+](=O)[O-])cc1,0.167% (inactive),–
C/C(Cl)=C/CCl,-7.43% (inactive),–
Brc1cc(Br)c(Oc2cc(Br)c(Br)cc2Br)cc1Br,-4.22% (inactive),–
Nc1cc(C(=O)O)c(O)c(S(=O)(=O)O)c1,-3.02% (inactive),–
CCCCCCCCC1CO1 (stereo not given),-4.65% (inactive),–
Cc1ccc(S(N)(=O)=O)cc1,-7.17% (inactive),–
